{"source": "PubChem BioAssay (Tox21)", "note": "Results filed as inconclusive are left out. The source made the active and inactive calls. Calls come from the whole dose curve; as a rule, active = well fitted activation curve with a large enough effect in the repeat runs; inconclusive = weak or mixed curves; inactive = flat fitted curve, though single readings scatter. % is set by controls: 0 for no effect and ±100 for the full control effect; potency is the fitted concentration of half-maximal effect."}
{"test": "A CellTox Green Cytotoxicity Assay to monitor cytotoxicity in HEK293 cells - 32 hour (AID 1224881); note: nearly all actives have a fitted effect of over 40% in size", "conditions": "CellTox Green fluorescence; series mostly up to 76.8 µM; cytotoxicity increase: at the top concentration", "method_in_brief": "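Homogeneous no-lysis format: HEK293 cell suspension mixed with CellTox Green reagent, seeded, incubated 5 h at 37 C/5% CO2, then dosed by pintool with compound in DMSO.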"}
{"smiles": "O=C1OC(O)C(C(Cl)Cl)=C1Cl", "note": "(configuration not stated)", "cytotoxicity increase": "-2.16% (inactive)"}
{"smiles": "CCOc1ccc([N+](=O)[O-])cc1", "Potency": "44.3 µM (active)"}
{"smiles": "C=CCc1cc(S(=O)(=O)c2ccc(O)c(CC=C)c2)ccc1O", "cytotoxicity increase": "-2.34% (inactive)"}
{"smiles": "CN(C/C=C/c1ccccc1)Cc1cccc2ccccc12", "Potency": "19 µM (active)"}
{"smiles": "CC(=O)[C@]1(O)Cc2c(O)c3c(c(O)c2[C@@H](O[C@H]2C[C@H](N)[C@H](O)[C@H](C)O2)C1)C(=O)c1ccccc1C3=O", "cytotoxicity increase": "11.2% [at 35.3 µM] (inactive)"}
{"smiles": "COc1c(Br)cc(Br)c(C)c1Br", "cytotoxicity increase": "-1.3% (inactive)"}
{"smiles": "N#Cc1ccc(C/C(=N/NC(=O)Nc2ccc(OC(F)(F)F)cc2)c2cccc(C(F)(F)F)c2)cc1", "cytotoxicity increase": "5.53% (inactive)"}
{"smiles": "O=C(CCCCCCCCc1cccnc1)N1CCC(C=C(c2ccccc2)c2ccccc2)CC1", "cytotoxicity increase": "21% (inactive)"}
{"smiles": "O=S(=O)(c1ccc(OCc2ccccc2)cc1)c1ccccc1O", "cytotoxicity increase": "-10.4% (inactive)"}
{"smiles": "CC(C)(C)c1ccc(OC2CCCCC2O)cc1", "note": "(configuration not stated)", "Potency": "49 µM (active)"}
{"smiles": "CCCCCCCCCCCCCCCCC(C(=O)O)C(O)(CC(=O)O)C(=O)O", "note": "(configuration not stated)", "cytotoxicity increase": "18.2% [at 35.3 µM] (inactive)"}
{"smiles": "CCCC(=O)c1cc(O)c(O)cc1O", "cytotoxicity increase": "-42% (inactive)"}
{"smiles": "O=C(Nc1ccccc1)c1cc(Cl)ccc1O", "cytotoxicity increase": "17.1% (inactive)"}
{"smiles": "C=C1C(CCl)(CCl)C2(Cl)C(Cl)C(Cl)C1(Cl)C2(Cl)Cl", "note": "(configuration not stated)", "Potency": "48.4 µM (active)"}
{"smiles": "Cc1c[nH]c(=O)[nH]c1=O", "cytotoxicity increase": "-8.05% (inactive)"}
{"test": "A CellTox Green Cytotoxicity Assay to monitor cytotoxicity in HepG2 cells - 0 hour (AID 1224882); note: nearly all actives have a fitted effect of over 35% in size", "conditions": "CellTox Green fluorescence; series mostly up to 76.8 µM; cytotoxicity: at the top concentration", "method_in_brief": "(§1)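 Fluorescent DNA-binding dye, 600 HepG2 cells/well, 5 h preincubation then compound in DMSO; same plates read at 0–40 h, 37 C.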"}
{"smiles": "Cc1ccc(Cl)c(N)c1Cl", "cytotoxicity": "-0.0592% (inactive)"}
{"smiles": "O=C1CCCCCCCCCCCCCC1", "cytotoxicity": "-0.0173% (inactive)"}
{"smiles": "O=C1OC(O)C(C(Cl)Cl)=C1Cl", "note": "(configuration not stated)", "cytotoxicity": "-2.08% (inactive)"}
{"smiles": "COc1cc(/C=C/C(=O)CC(=O)/C=C/c2ccc(O)c(OC)c2)ccc1O", "Potency": "43.9 µM (active)"}
{"smiles": "O=C(Cl)c1ccc(Cl)cc1Cl", "cytotoxicity": "6.56% (inactive)"}
{"smiles": "c1ccc2c(c1)-c1ccc3ccc4cccc5cc-2c1c3c45", "cytotoxicity": "19.8% [at 35.3 µM] (inactive)"}
{"smiles": "CCOc1ccc([N+](=O)[O-])cc1", "cytotoxicity": "8.8% (inactive)"}
{"smiles": "Cc1cc(Br)ccc1NC(=O)CCl", "cytotoxicity": "2.35% (inactive)"}
{"smiles": "NCc1cccc(C2CCN(C(=O)c3ccc(C#Cc4ccccc4F)o3)CC2)c1", "cytotoxicity": "2.12% (inactive)"}
{"smiles": "C=CCc1cc(S(=O)(=O)c2ccc(O)c(CC=C)c2)ccc1O", "cytotoxicity": "7.04% (inactive)"}
{"smiles": "c1ccc2cc3c4ccccc4c4ccccc4c3cc2c1", "cytotoxicity": "-1.83% (inactive)"}
{"smiles": "CN(C/C=C/c1ccccc1)Cc1cccc2ccccc12", "Potency": "19 µM (active)"}
{"smiles": "O=C(CCN1CCC(c2ccccc2)C1)c1ccc2c(c1)OCCO2", "note": "(configuration not stated)", "cytotoxicity": "-15.1% [at 35.3 µM] (inactive)"}
{"smiles": "O=C1CCC/C=C\\CCCCCCCCCC1", "cytotoxicity": "-1.05% (inactive)"}
{"smiles": "COc1cc([C@@H]2c3cc4c(cc3[C@@H](O[C@@H]3O[C@@H]5CO[C@@H](C)O[C@H]5[C@H](O)[C@H]3O)[C@H]3COC(=O)[C@H]23)OCO4)cc(OC)c1O", "cytotoxicity": "1.45% (inactive)"}
{"smiles": "COc1c(Br)cc(Br)c(C)c1Br", "cytotoxicity": "0.589% (inactive)"}
{"smiles": "N#Cc1ccc(C/C(=N/NC(=O)Nc2ccc(OC(F)(F)F)cc2)c2cccc(C(F)(F)F)c2)cc1", "cytotoxicity": "2.13% (inactive)"}
{"smiles": "O=C(CCCCCCCCc1cccnc1)N1CCC(C=C(c2ccccc2)c2ccccc2)CC1", "cytotoxicity": "-6.6% (inactive)"}
{"smiles": "c1ccc(C[P+](c2ccccc2)(c2ccccc2)c2ccccc2)cc1", "cytotoxicity": "5.08% (inactive)"}
{"smiles": "CCCCCCCC/C=C\\CCCCCCCC(=O)N(CCO)CCO", "cytotoxicity": "-10.5% (inactive)"}
{"smiles": "O=S(=O)(c1ccc(OCc2ccccc2)cc1)c1ccccc1O", "cytotoxicity": "-10.3% (inactive)"}
{"smiles": "CC1=C(/C=C/C(C)=C/C=C/C(C)=C\\C(=O)O)C(C)(C)CCC1", "cytotoxicity": "0.894% (inactive)"}
{"smiles": "CC(C)(C)c1ccc(OC2CCCCC2O)cc1", "note": "(configuration not stated)", "cytotoxicity": "-0.273% (inactive)"}
{"smiles": "CCCCCCCCCCCCCCCCC(C(=O)O)C(O)(CC(=O)O)C(=O)O", "note": "(configuration not stated)", "cytotoxicity": "1.17% [at 35.3 µM] (inactive)"}
{"smiles": "CCCCCCCCCCCCN1CCCC1=O", "cytotoxicity": "0.599% (inactive)"}
{"smiles": "CCCCC/C=C\\C=C\\C(=O)OCC", "cytotoxicity": "0.128% (inactive)"}
{"smiles": "CCCCCCCCCCCCCCCCCCNC(=O)OC1CCN(C(=O)OC[C@H](COC(=O)N(Cc2cccc[n+]2CC)C(=O)c2ccccc2OC)OC)CC1", "cytotoxicity": "-0.808% [at 35.3 µM] (inactive)"}
{"smiles": "O=C(Nc1ccccc1)c1cc(Cl)ccc1O", "cytotoxicity": "2.49% (inactive)"}
{"smiles": "Clc1nc(C(Cl)(Cl)Cl)c(Cl)c(Cl)c1Cl", "cytotoxicity": "-1.62% (inactive)"}
{"smiles": "CC(O)(c1ccc(Cl)cc1)c1ccc(Cl)cc1", "cytotoxicity": "2.32% (inactive)"}
{"smiles": "C=C1C(CCl)(CCl)C2(Cl)C(Cl)C(Cl)C1(Cl)C2(Cl)Cl", "note": "(configuration not stated)", "cytotoxicity": "-1.26% (inactive)"}
{"smiles": "Cc1c[nH]c(=O)[nH]c1=O", "cytotoxicity": "7.9% (inactive)"}
{"test": "A CellTox Green Cytotoxicity Assay to monitor cytotoxicity in HepG2 cells - 32 hour (AID 1224883); note: nearly all actives have a fitted effect of over 50% in size", "conditions": "CellTox Green fluorescence; series mostly up to 76.8 µM; cytotoxicity increase: at the top concentration", "method_in_brief": "as §1"}
{"smiles": "O=C1OC(O)C(C(Cl)Cl)=C1Cl", "note": "(configuration not stated)", "Potency": "45 µM (active)"}
{"smiles": "COc1cc(/C=C/C(=O)CC(=O)/C=C/c2ccc(O)c(OC)c2)ccc1O", "Potency": "49.3 µM (active)"}
{"smiles": "O=C(Cl)c1ccc(Cl)cc1Cl", "Potency": "54.9 µM (active)"}
{"smiles": "NCc1cccc(C2CCN(C(=O)c3ccc(C#Cc4ccccc4F)o3)CC2)c1", "Potency": "43.6 µM (active)"}
{"smiles": "C=CCc1cc(S(=O)(=O)c2ccc(O)c(CC=C)c2)ccc1O", "cytotoxicity increase": "21.7% (inactive)"}
{"smiles": "c1ccc2cc3c4ccccc4c4ccccc4c3cc2c1", "Potency": "13.9 µM (active)"}
{"smiles": "CN(C/C=C/c1ccccc1)Cc1cccc2ccccc12", "Potency": "23.9 µM (active)"}
{"smiles": "CC(=O)[C@]1(O)Cc2c(O)c3c(c(O)c2[C@@H](O[C@H]2C[C@H](N)[C@H](O)[C@H](C)O2)C1)C(=O)c1ccccc1C3=O", "Potency": "23.9 µM (active)"}
{"smiles": "COc1cc([C@@H]2c3cc4c(cc3[C@@H](O[C@@H]3O[C@@H]5CO[C@@H](C)O[C@H]5[C@H](O)[C@H]3O)[C@H]3COC(=O)[C@H]23)OCO4)cc(OC)c1O", "Potency": "48.4 µM (active)"}
{"smiles": "N#Cc1ccc(C/C(=N/NC(=O)Nc2ccc(OC(F)(F)F)cc2)c2cccc(C(F)(F)F)c2)cc1", "cytotoxicity increase": "0.208% (inactive)"}
{"smiles": "O=C(CCCCCCCCc1cccnc1)N1CCC(C=C(c2ccccc2)c2ccccc2)CC1", "cytotoxicity increase": "20.9% (inactive)"}
{"smiles": "c1ccc(C[P+](c2ccccc2)(c2ccccc2)c2ccccc2)cc1", "Potency": "21.9 µM (active)"}
{"smiles": "O=C(Nc1ccccc1)c1cc(Cl)ccc1O", "Potency": "49 µM (active)"}
{"smiles": "Clc1nc(C(Cl)(Cl)Cl)c(Cl)c(Cl)c1Cl", "Potency": "43.6 µM (active)"}
{"smiles": "CC(O)(c1ccc(Cl)cc1)c1ccc(Cl)cc1", "Potency": "49 µM (active)"}
